Measurements as given in PubChem BioAssay (NCATS).
Results filed as inconclusive are left out. Unmarked numbers belong to inactive results. The call rests on the fitted dose curve; in most records, active means well fitted inhibition curve with a large enough effect; inconclusive means small, poorly fitted or top-dose-only effect; inactive means no such curve, though single readings can be large or run the other way.

test system: Zika virus NS2B-NS3 protease (unlinked complex); experiment: Primary screen GU Rhodamine qHTS for Zika virus inhibitors: Unlinked NS2B-NS3 protease assay (AID 1347159); settings: Recombinant ZIKV NS2B-NS3 protease, Rhodamine110 substrate fluorescence; series mostly up to 107 µM; activity change, negative = inhibition: at the top concentration; further: nearly all actives have a fitted effect of over 60% in size
In short: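 Unlinked NS2B/NS3, 25 nM; Rhod110 peptide, 1.5 microM; compounds, up to 114 microM. Reaction run 15 min at RT in 10 mM Tris-HCl pH 8.0, 0.01% Tween 20; kinetic fluorescence change fitted with a 4-parameter Hill model.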
On the % scale 0 is the no-effect control and ±100 the full control effect.

Compound	activity change, negative = inhibition
CCN1CCC[C@@H]1CNC(=O)c1ccc2c(c1)NC(=O)c1cccc(C)c1S2	0%
CC(C)(O)C(=O)N1CCN(c2ccc(C(F)(F)F)c(C3=C(c4c[nH]c5ccccc45)C(=O)NC3=O)c2)CC1	3.11%
COc1cc(CCc2cc(NC(=O)c3ccc(N4CC(C)NC(C)C4)cc3)n[nH]2)cc(OC)c1 (centres undefined)	107%
Cc1cc(-c2nc(-c3ccc(OC(F)(F)F)cc3)no2)nn1Cc1ccnc(N2CCN(C3CC3)CC2)c1	-14.8%
NC(=O)CCCSc1nc(N)nc(-c2c(Cl)cc3c4c(cccc24)COC3)n1	23.4%
CCC(C)CNCC(=O)N1CCC2SC=CC2C1COc1cccc(C)c1 (centres undefined)	78%
C=C1CC(=O)C2OC2(C)CC2OC(=O)C(=C)C2C(O)C1OC(=O)/C(C)=C\C (centres undefined)	14.8%
C[C@@H]1O[C@@H](O[C@H]2[C@@H](OC(=O)[C@]34CCC(C)(C)CC3C3=CCC5[C@@]6(C)C[C@H](O)[C@H](O[C@@H]7O[C@H](CO)[C@@H](O)[C@H](O)[C@H]7O[C@@H]7OC[C@@H](O)[C@H](O)[C@H]7O)[C@@](C)(C(=O)O)C6CC[C@@]5(C)[C@]3(C)CC4)OC[C@H](O)[C@@H]2O)[C@H](O)[C@H](O)[C@H]1O[C@@H]1OC[C@@H](O)[C@H](O)[C@H]1O (some centres undefined)	46.4% [at 19.1 µM]
NC(=O)c1ccccc1Nc1ccnc(Nc2cccc(O)c2)n1	5.6%
O=C(NCCN1CCOCC1)c1cc2c(Oc3ccc(NC(=O)C4(C(=O)Nc5ccc(F)cc5)CC4)cc3)ccnc2[nH]1	54%
O=C(Nc1ccc(N(Cc2ccsc2)C(=O)Cn2nnc3ccccc32)cc1)C1CC1	0.727%
Cc1cc(C)c(-n2cc(C)c3c(Cl)nc(C)nc32)c(C)c1	-20%
C=C1C(=O)O[C@@H]2C[C@H](C)[C@@H]3CC(=O)C(C)=C3C[C@H]12	15.3%
COc1ccc([C@H](Cc2ccncc2)c2ccccc2)cc1OC1CCCC1	-9.83%
Nc1nc2c(cnn2CCCc2ccc(O)cc2)c2nc(-c3ccco3)nn12	-1.19%
Cc1ccc(NC(=O)N2CCN(c3nc(N)nc4sc(-c5cccnc5)nc34)CC2)cc1	-22.1%
CCNc1nc(Nc2cc(F)c(C(=O)N3CCOCC3)cc2OC)ncc1C(F)(F)F	8.07%

Compound	activity change, negative = inhibition
O=C(CCl)Nc1cccc(NC2=NS(=O)(=O)c3ccccc32)c1	-26.6%
COc1ccc(-c2ccc3c(N4CCOCC4C)nc(N4CCOCC4C)nc3n2)cc1CO (centres undefined)	-10.9%
Cc1ccnn1-c1ccc(C(=O)N2CCN(S(=O)(=O)c3ccc(Cl)c(C(F)(F)F)c3)CC2)cc1	-3.13%
C=C1C(=O)O[C@@H]2/C=C(\C)CC/C=C(\C)CC[C@@H]12	20.6%
CC(O)C(C)n1ncn(-c2ccc(N3CCN(c4ccc(OCC5COC(Cn6cncn6)(c6ccc(Cl)cc6Cl)O5)cc4)CC3)cc2)c1=O (centres undefined)	0%
CC(C)(C)c1ccc(NC(=O)N2CCN(c3ncccc3Cl)CC2)cc1	1.84%
Clc1ncoc1-c1c[nH]c2ccccc12	-0.569%
C/C=C/C1=CC2=C(CO1)C(=O)C(C)(OC(=O)c1c(C)cc(O)cc1OC)C(O)C2 (centres undefined)	-18%
Cc1csc(N(C(=O)CSc2ccc(-c3ccccc3)nn2)C2CC2)n1	-6.04%
COc1ccc(C2(N(C)C(=O)c3ccc(NC(=O)c4ccco4)cc3)CCOCC2)cc1	14.2%
Nc1ncnc2c1c(-c1ccc(Cl)cc1)nn2-c1cccc(-c2cnnn2Cc2cccc(-c3ccccc3)c2)c1	-5.54%
O=[N+]([O-])c1ccc(Oc2ccc3c(c2)CCC(c2ccccc2)O3)nc1 (centres undefined)	10.7%
CC(C)=C[C@@H]1[C@H](CO[C@@H]2O[C@H](CO)[C@@H](O)[C@H](O)[C@H]2O)C1(C)C	-21.3%
CC(=O)Nc1cccc(Nc2ncnc(N3CCC(OCc4ccc(OC(F)(F)F)cc4)CC3)n2)c1C	-18%
COc1c2c(nc3occc13)C(CC=C(C)C)(OC)C(O)CC2 (centres undefined)	22.9%
CC(C)(O)/C=C/C(=O)[C@](C)(O)[C@H]1[C@H](O)C[C@@]2(C)[C@@H]3CC=C4[C@@H](C[C@H](O[C@@H]5O[C@H](CO)[C@@H](O)[C@H](O)[C@H]5O)C(=O)C4(C)C)[C@]3(C)C(=O)C[C@]12C	-10.2% [at 32.5 µM]
CCC(C)(OC(C)=O)C(=O)O[C@H]1[C@H](OC(C)=O)[C@]2(CO)[C@H](O)[C@H](O)[C@]3(C)C(=CCC4[C@@]5(C)CC[C@H](O[C@@H]6O[C@H](C(=O)O)[C@@H](O)[C@H](O[C@@H]7OC[C@H](O)[C@H](O[C@@H]8OC[C@H](O)[C@H](O)[C@H]8O)[C@H]7O)[C@H]6O[C@@H]6O[C@H](CO)[C@@H](O)[C@H](O)[C@H]6O)C(C)(C)C5CC[C@]43C)[C@@H]2CC1(C)C (some centres undefined)	-1.56% [at 19.1 µM]
